Screens from PubChem BioAssay.
PI5P4K alpha inh: PI5P4K alpha (human) kinase inhibition; PI5P4Kalpha enzyme, ADP-Glo luminescence, 60 min; stronger effect = lower value; max response, %; hit rate 1.2% among 330,000; AID 652105; active = max response of -50% or lower; inconclusive = between -30% and -50%; inactive = -30% or higher; note: value at the top dose of about 77 µM; % is set by controls: 0 for no effect and ±100 for the full control effect
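Reactions run in 0.038 M HEPES pH 7.4, 0.28 mM EGTA, 0.1% CHAPS and 5% DMSO, with PI5P4Kalpha, substrate, compound and 5 microM ATP final, one hour at room temperature. Readout is ADP-Glo luminescence.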
PLK1 PBD inh: blocks phosphopeptide binding to human PLK1 polo-box domain; P53350; Plk1 PBD binding of FITC phosphopeptide, fluorescence polarization; Potency, µM, without a hit: max response, negative = inhibition, most hits filed as inhibitors; hit rate 2.8% among 360,000; note: potency is the fitted concentration of half-maximal effect; series mostly up to about 57 µM; % is set by controls: 0 for no effect and ±100 for the full control effect; nearly all actives have a fitted effect of over 65% in size
JMJD2A Tudor: inhibitors of human JMJD2A Tudor domain; O75164; AlphaScreen JMJD2A-Tudor / H3K4me3 peptide binding; Potency, µM (highest dose often 114 µM), inactives show at the top dose activity change, negative = inhibition, actives largely listed as inhibitors; hit rate 4.4% among 390,000; note: potency is the fitted concentration of half-maximal effect; % is set by controls: 0 for no effect and ±100 for the full control effect; nearly all actives have a fitted effect of over 50% in size
BAZ2B inh: inhibitors of human BAZ2B bromodomain. AlphaScreen BAZ2B-H3K14Ac peptide displacement. Potency, µM (series often up to 114 µM), for inactives: top-dose activity change, negative = inhibition, actives largely listed as inhibitors. hit rate 4.4% among 360,000. AID 504333; note: potency is the fitted concentration of half-maximal effect; % is set by controls: 0 for no effect and ±100 for the full control effect; nearly all actives have a fitted effect of over 60% in size
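AlphaScreen luminescence quantifies BAZ2B engagement of H3K14Ac peptide; the protein and biotinylated peptide are both at 50 nM final, buffer PBS pH 7.4 with 0.01% Tween-20, all steps at room temperature.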
HP1b chromo inh: blocks HP1-beta chromodomain binding to methylated histone tails; AlphaScreen HP1-beta / biotin-H3K9me3 peptide binding; Potency, µM (highest dose often 114 µM), inactives show at the top dose activity change, negative = inhibition, actives largely listed as inhibitors; hit rate 0.56% among 390,000; note: potency is the fitted concentration of half-maximal effect; nearly all actives have a fitted effect of over 70% in size
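Compound inhibition of the preformed complex between 50 nM HP1-beta and 50 nM biotinylated H3K9me3 peptide was read by AlphaScreen. Buffer was PBS pH 7.4 with 0.01% Tween-20. Incubations ran 30 min at room temperature, with 10 ug/mL donor/acceptor beads.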
G9a inh: G9a (human) methyltransferase inhibition; AID 504332; hit rate 8.8% among 350,000; G9a H3K9 monomethylation, AlphaScreen, 2 h; Potency, µM (series often up to 102 µM), without a hit: top-dose activity, negative = inhibition, most hits filed as inhibitors; note: potency is the fitted concentration of half-maximal effect; % is set by controls: 0 for no effect and ±100 for the full control effect; nearly all actives have a fitted effect of over 75% in size
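G9a (20 nM) was preincubated 15 min with compound, then reacted 2 h at room temperature with 500 nM biotin-H3K9 peptide and 20 µM SAM. Monomethyl-H3K9 detected by AlphaScreen using anti-H3K9me1 antibody.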
Active calls of the source: *; u = inconclusive; x = no result given; ! = repeats disagree; [ ] = remark or other dose. An excerpt weighted towards active compounds, which were near 12% of everything screened. Unless noted, calls come from the whole dose curve; as a rule, active = well fitted curve in the direction sought with a large enough effect; inconclusive = small, poorly fitted or top-dose-only effect, or another doubt; inactive = no such curve, though single readings can be large; an effect the other way counts as inactive or inconclusive.

SMILES	PI5P4K alpha inh	PLK1 PBD inh	JMJD2A Tudor	BAZ2B inh	HP1b chromo inh	G9a inh
CCCCn1nnnc1C(c1ccccc1)N1CCN(C(=O)c2ccco2)CC1 (configuration not stated)	7	-2%	x	x	x	x
NNc1nc2c(F)cc(F)cc2s1	-2	-2%	79µM*	50µM*	-59%	u
CCn1nc(C(=O)Nc2ccccc2N2CCCC2)c2ccccc2c1=O	8	-2%	35µM*	40µM*	u	25µM*
Cc1cccc2cc(C(c3nnnn3C(C)(C)C)N(Cc3ccco3)CC3CCCO3)c(=O)[nH]c12 (configuration not stated)	-25	-6%	25µM*	50µM*	16µM*	50µM*
O=C1/C(=C\c2cc(Br)cc(Br)c2O)SC(=S)N1Cc1ccccc1	u	9.5µM*	28µM*	10µM*	32µM*	-10%[2.33 µM]
COc1cccc(NC(=O)CSc2nnc(CNC(=O)c3ccco3)n2C)c1	-2	-3%	-17%	9%	-7%	-1%
CCN(CC)C1CCS(=O)(=O)C1 (configuration not stated)	-3	-22%	-1%	-3%	32%	-1%
COc1ccc2nc(N(Cc3cccnc3)C(=O)c3ccc(Cl)cc3)sc2c1	x	x	-13%	-3%	9%	8%[59 µM]
CN(C)c1ccc(C2(c3ccc(N(C)C)cc3)OC(=O)c3cc(N)ccc32)cc1	9	-1%	28µM*	18µM*	16µM*	16%[2.33 µM]
C=CCn1cccc(C(=O)Nc2ccc(OCC)cc2)c1=O	u	24µM*	u	-4%	5%	-3%
CC(N)c1csc(Nc2nccc(C(F)(F)F)n2)n1 (configuration not stated)	-1	0%	x	x	x	x
Cn1c(=O)c2c([nH]c(=S)n2Cc2ccc(Cl)cc2)n(C)c1=O	-5	11µM*	5.6µM*	22µM*	u	1.3µM*
COc1ccc(NC(=O)CCNS(=O)(=O)c2ccc3c(c2)CC(C)N3C(C)=O)cc1 (configuration not stated)	1	-14%	-13%	-8%	41%	59%[59 µM]
CCCCNC(=O)CSc1nc(-c2ccc(OC)cc2)cc(C(F)(F)F)n1	x	x	-5%	3%[57.1 µM]	25%	-20%[59 µM]
CC(C)Nc1oc(-c2cccc3ccccc23)nc1C#N	x	-6%	27%	-34%	-8%	45µM*
Cc1cc(C(=O)COC(=O)c2cc(Cl)ccc2N)c(C)n1Cc1ccco1	-20	-2%	u	u	9%	11%[59 µM]
COc1ccc(CC(=O)Nc2c(C(=O)N3CCN(c4ccccc4)CC3)oc3ccccc23)cc1OC	3	-5%	u	-39%[57.1 µM]	3%	71µM*
CC(=O)c1ccc(-n2c(CCC(=O)O)ccc2-c2cccs2)cc1	x	-8%	u	u	-5%	14µM*
COc1ccccc1N(CC(=O)NC(C)(C)C)S(=O)(=O)c1cccs1	-11	27µM*	56µM*	1%	-4%	-13%
CCOC(=O)C1C(c2ccc3c(c2)OCO3)NC(=O)NC1(O)C(F)(F)F (configuration not stated)	-53*	3µM*	18µM*	12%	-4%	-4%[2.33 µM]
Cc1ccc(OCC(=O)Nc2ccc3nc(SCC(=O)N4CCCC4)sc3c2)cc1	x	x	-8%	u	37%	-4%[59 µM]
CCc1ccc2oc(C(=O)NCCc3ccc(S(N)(=O)=O)cc3)cc(=O)c2c1	-16	u	u	2%	7%	u
CCN(CC)C(=O)Cn1c(=O)n(-c2ccc(Cl)cc2)c(=O)c2c3c(sc21)CCC3	x	x	-14%	5%	15%	-2%[59 µM]
CC(C)CC(CSc1ccc(Br)cc1)N1CCN(CCc2ccccc2)CCC1=O (configuration not stated)	x	x	-26%	x	12%	x
Cc1ccc(C)c(S(=O)(=O)c2nnn3c2nc(N2CCCC2)c2sccc23)c1	x	x	-7%	-15%	29%	4%[59 µM]
COc1ccc(OC)c(NC(=O)c2nc(S(=O)(=O)Cc3ccc(F)cc3)ncc2Cl)c1	x	x	u	u	-6%	7.1µM*
CN(C)c1ncc2ncc(=O)n(Cc3ccc(F)cc3)c2n1	x	x	x	x	x	-3%[12.7 µM]
Cc1[nH]c2ccccc2c1/C=N/Nc1ccccn1	x	x	x	35µM*	x	u
COc1ccc(C2C(C(=O)Nc3cc(C)on3)c3ccccc3C(=O)N2C)cc1 (configuration not stated)	-8	24µM*	-28%[57.1 µM]	-30%	u	u
CCOC(=O)c1oc2cccc(O)c2c1C	0	-3%	-4%	7%	-8%	-41%[2.33 µM]
